ChEMBL document CHEMBL4513151, “CO-ADD screening of Institut Català d'Investigació Química (Spain) compounds”
Several values for one entry are separate records, joined by “and”; a condition that tells them apart may be missing. Identical values can stand only once. Entries with a potency or affinity are not part of this list.

Test system: Klebsiella pneumoniae
Conditions: Concentration 32 ug.mL-1; ASSAY_TEST Inhibition of Bacterial Growth; detection method Absorption (OD600); MEDIA CAMHB; plate type 384well; NBS; CORNING #3640; time 18 hr

**Q.** For `C=C1CC2(COC(C)(C)OC2)C[C@@H]1[C@@H](Nc1ccc(Br)cc1)c1ccccc1`, which Inhibition is on record?
**A.** 31.4%

**Q.** `C=C1CC(C(=O)OC)(C(=O)OC)C[C@@H]1[C@@H](NS(=O)(=O)c1ccc(C)cc1)c1ccccc1` was tested. Which Inhibition did it give?
**A.** 18.19%

**Q.** How did the Inhibition turn out when `C[C@]12CC[C@@H](O1)[C@H]1C=C[C@H](OC(=O)c3ccccc3)[C@H]12` was run?
**A.** 19.45%

**Q.** `C=C1CC(C(=O)OC)(C(=O)OC)C[C@@H]1[C@H](c1ccccc1)n1ccc2ccccc21` was tested. Which Inhibition did it give?
**A.** 21.67%

**Q.** How did the Inhibition turn out when `C=C1CC(C(=O)OC)(C(=O)OC)C[C@@H]1[C@H](c1ccccc1)n1ccc2ccc(Cl)cc21` was run?
**A.** 17.79%

**Q.** How did the Inhibition turn out when `C=C1CC(COC)(COC)C[C@@H]1[C@@H](Nc1ccc(Br)cc1)c1ccccc1` was run?
**A.** 12.17%

**Q.** For `C[C@@H]1CC(=O)C=C2C(=O)[C@@H]3[C@@H](C3(C)C)[C@]21C`, which Inhibition is on record?
**A.** 18.57%

**Q.** How did the Inhibition turn out when `C[C@]12CC[C@@](C)(O1)[C@H]1C=C[C@H](OC(=O)c3ccccc3)[C@H]12` was run?
**A.** 15.14%

**Q.** `C[C@]12CC[C@@](C3CCCC3)(O1)[C@H]1C=C[C@H](OC(=O)c3ccccc3)[C@H]12` was tested. Which Inhibition did it give?
**A.** 19.59%

**Q.** Which Inhibition does the source give for `C[C@]12CC[C@@](c3ccc4ccccc4c3)(O1)[C@H]1C=C[C@H](OC(=O)c3ccccc3)[C@H]12` here?
**A.** 30.93%

**Q.** `C=C1CC(COCc2ccc(OC)cc2)(COCc2ccc(OC)cc2)C[C@@H]1[C@@H](Nc1ccc(Br)cc1)c1ccccc1` was tested. Which Inhibition did it give?
**A.** 3.98%

Test system: Candida albicans
Conditions: 32 ug/mL

**Q.** How did the Inhibition turn out when `C=C1CC2(COC(C)(C)OC2)C[C@@H]1[C@@H](Nc1ccc(Br)cc1)c1ccccc1` was run?
**A.** 6.45%

**Q.** For `C=C1CC(C(=O)OC)(C(=O)OC)C[C@@H]1[C@@H](NS(=O)(=O)c1ccc(C)cc1)c1ccccc1`, which Inhibition is on record?
**A.** 0.13%

**Q.** With `C[C@]12CC[C@@H](O1)[C@H]1C=C[C@H](OC(=O)c3ccccc3)[C@H]12` as the compound, how does the Inhibition read?
**A.** 6.1%

**Q.** Which Inhibition does the source give for `C=C1CC(C(=O)OC)(C(=O)OC)C[C@@H]1[C@H](c1ccccc1)n1ccc2ccccc21` here?
**A.** -0.58%

**Q.** With `C=C1CC(C(=O)OC)(C(=O)OC)C[C@@H]1[C@H](c1ccccc1)n1ccc2ccc(Cl)cc21` as the compound, how does the Inhibition read?
**A.** 3.75%

**Q.** For `C[C@]12CC[C@@](c3ccc(C(F)(F)F)cc3)(O1)[C@H]1C=C[C@H](OC(=O)c3ccccc3)[C@H]12`, which Inhibition is on record?
**A.** -0.5% and 4.46%

**Q.** With `C[C@]12CC[C@@](C3CC3)(O1)[C@H]1C=C[C@H](OC(=O)c3ccccc3)[C@H]12` as the compound, how does the Inhibition read?
**A.** 3.68% and 4.72%

**Q.** Which Inhibition does the source give for `C=C1CC(COC)(COC)C[C@@H]1[C@@H](Nc1ccc(Br)cc1)c1ccccc1` here?
**A.** 5.3%

**Q.** For `C[C@@H]1CC(=O)C=C2C(=O)[C@@H]3[C@@H](C3(C)C)[C@]21C`, which Inhibition is on record?
**A.** -0.58%

**Q.** `C[C@]12CC[C@@](C)(O1)[C@H]1C=C[C@H](OC(=O)c3ccccc3)[C@H]12` was tested. Which Inhibition did it give?
**A.** 5.91%

**Q.** `C[C@]12CC[C@@](C3CCCC3)(O1)[C@H]1C=C[C@H](OC(=O)c3ccccc3)[C@H]12` was tested. Which Inhibition did it give?
**A.** 4.96%

**Q.** How did the Inhibition turn out when `C[C@]12CC[C@@](c3ccc4ccccc4c3)(O1)[C@H]1C=C[C@H](OC(=O)c3ccccc3)[C@H]12` was run?
**A.** 2.97%

**Q.** Which Inhibition does the source give for `C=C1CC(COCc2ccc(OC)cc2)(COCc2ccc(OC)cc2)C[C@@H]1[C@@H](Nc1ccc(Br)cc1)c1ccccc1` here?
**A.** -6.97%

**Q.** `C[C@]12CC[C@@](c3ccccc3)(O1)[C@H]1C=C[C@H](OC(=O)c3ccccc3)[C@H]12` was tested. Which Inhibition did it give?
**A.** -1.59% and 4.39%
